Screens as filed in PubChem BioAssay.
An excerpt weighted towards active compounds, which were near 6% of everything screened.
D3 antag – D3 dopamine receptor (human) antagonism; D3R cells, DiscoveRx beta-arrestin luminescence, antagonist mode; hits give low values; max response, negative = inhibition, %; 2.5% of 360,000 active; AID 652054; in the data active = max response below about -50%; also: % is scaled to controls: 0 for no effect and ±100 for the full control effect
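Cells expressing the human receptor were seeded at 1500 cells/well, incubated overnight at 37 degrees C in 5% CO2, then exposed to library compounds with dopamine controls for 90 minutes at 37 degrees C before luminescent detection.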
D1 ag – agonists of human D1 dopamine receptor | HEK293 T-REx D1 cells, calcium flux, agonist mode | activation, % at 2 µM | 1% of 360,000 active; in the data active = activation above about 30%; also: 0% is about no effect
Target sequence (P21728 whole entry, looked up): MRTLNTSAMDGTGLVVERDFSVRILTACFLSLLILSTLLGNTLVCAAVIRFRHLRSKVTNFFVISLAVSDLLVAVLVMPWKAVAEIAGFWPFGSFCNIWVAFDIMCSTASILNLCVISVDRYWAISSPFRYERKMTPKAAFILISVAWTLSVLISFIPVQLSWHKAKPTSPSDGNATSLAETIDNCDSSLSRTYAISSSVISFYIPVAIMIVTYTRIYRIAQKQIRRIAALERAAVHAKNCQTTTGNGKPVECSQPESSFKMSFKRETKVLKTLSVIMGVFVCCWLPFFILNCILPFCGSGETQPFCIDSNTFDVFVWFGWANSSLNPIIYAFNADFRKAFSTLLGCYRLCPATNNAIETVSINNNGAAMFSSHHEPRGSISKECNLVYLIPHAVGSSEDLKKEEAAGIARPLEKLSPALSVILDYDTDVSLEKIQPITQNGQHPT
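Tetracycline-induced HEK293 TREx D1 cells, force-coupled to calcium signalling, were dye-loaded with a no-wash calcium kit. Compound was pin-added after a 10 s baseline. Fluorescence was read kinetically at 1 cycle/s for 180 s, with calcium rises flagged as agonism.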
D1 potentiator – human D1 dopamine receptor positive modulation; 0.036% of 360,000 active; P21728; potentiation, % at 10 µM; HEK293 TREx D1 cells, calcium flux, dopamine EC20 potentiation; in the data active = potentiation above about 30%; also: 0% is about no effect
D1 antag – human D1 dopamine receptor antagonism | HEK293 TREx D1 cells, calcium flux, dopamine EC80; hits give low values | P21728 | 3.2% of 360,000 active | activity change, negative = inhibition, % at 10 µM; in the data active = activity change below about -30%; also: % is scaled to controls: 0 for no effect and ±100 for the full control effect
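After overnight tetracycline induction at 30 C, force-coupled D1 HEK293 cells took up a no-wash calcium dye at room temperature. Compounds were added and monitored 180 s, and the response to EC80 dopamine was then recorded.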
DRD3 agonist – D3 dopamine receptor (human) agonism. max activation, %. 0.58% of 410,000 active. AID 652048. D3R DiscoveRx beta-arrestin cells, luminescence, 90 min. P35462; in the data active = max activation above about 30%; also: 0% is about no effect
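Cells at 1500/well, incubated overnight, then treated with pinned compounds (dopamine as control) for 90 min at 37 degrees C. DiscoveRx reagent added for 30 - 60 minutes at room temperature; luminescence read.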
Starred values were filed as active, the others as inactive; ? = inconclusive; · = no result given; ! = not active in a repeat.

SMILES	D3 antag	D1 ag	D1 potentiator	D1 antag	DRD3 agonist
COc1ccc(N2CC(C(=O)Nc3c4c(nn3-c3ccc(OC)cc3)CS(=O)(=O)C4)CC2=O)cc1 (centres undefined)	4	0	-14	-3	4
Cc1cc(C)c(CN2CCN(C(=O)CC[C@H]3O[C@@H](n4ccc(=O)[nH]c4=O)[C@H](O)[C@@H]3O)CC2)c(C)c1	-69*	·	·	·	-13
C=CCn1cnc2c(c1=O)c1nc3ccccc3nc1n2/N=C/c1cc(OC)c(OC)c(OC)c1	-21	1	-2	-5	-4
Cc1ccsc1C(=O)Nc1nnc(-c2ccco2)o1	-65*	1	-2	0	-4
CCN(CC)C1=CC2=CC(=C(C#N)C#N)CCC2CC1 (centres undefined)	8	487*	-10	-82*	-13
O=C(CN(c1ccccc1)S(=O)(=O)c1ccccc1)N1CCN(Cc2ccc3c(c2)OCO3)CC1	-67*	5	-2	10	-20
CCc1ccccc1N1CSC2=C(C#N)C(c3cc(OC)c(OC)cc3OC)CC(=O)N2C1 (centres undefined)	-68*	3	-5	-8	-1
COc1ccc(-n2c(/C=C/c3c(C)[nH]c4ccccc34)nc3ccccc3c2=O)cc1	·	0	-2	-57*	-15
Cc1ccc(-n2nc(C(=O)O)nc2-c2ccccc2)cc1	-51*	3	-2	1	-8
CCN1CCN(c2cc(C)c3cc(NC(=O)/C=C/c4ccc(OCCC(C)C)cc4)ccc3n2)CC1	·	0	0	-9	-3
CCOC(=O)C(Cc1c[nH]c2ccccc12)NC(=O)COc1ccc(CC)cc1 (centres undefined)	·	3	0	1	7
Cc1ccc(NC(=O)OCCN2CCN(S(=O)(=O)c3ccc(C)cc3)CCC2=O)cc1	23	-5	-2	5	0
CN(C)CCNc1nc2sc3c(c2c(=O)n1Cc1ccccc1)CCCCC3	-16	65*	-5	-23	-4
CCOc1cccc(OCCOCCN(C)Cc2ccccc2)c1	-64*	4	-7	-13	-11
Cn1c(=O)c2c(-c3ccccc3)n3c(c2n(C)c1=O)C(c1ccc([N+](=O)[O-])cc1)Nc1ccccc1-3 (centres undefined)	·	4	-1	-10	-11
COc1ccc(NS(=O)(=O)c2ccc(-n3cccn3)cc2)cc1OC	·	15	-7	-33*	-12
Cc1onc(-c2ccccc2)c1C(=O)NCc1cccnc1	-75*	2	-1	4	2
CCOC(=O)c1cccc(NS(=O)(=O)c2cc(-c3cnc(C4CC4)o3)ccc2C)c1	·	4	1	6	-3
COc1ccc(-c2noc(N3CCC(C(=O)NCc4ccc(F)cc4)CC3)n2)cc1	11	10	-10	-36*	-3
CCN(C(=O)CCS(=O)(=O)c1cccc2nsnc12)c1cccc(C)c1	9	0	-4	-57*!	1
CN1C(=O)/C(=C/c2ccc(O)c([N+](=O)[O-])c2)NC1=S	-74*	0	-4	7	-15
O=C1CC(N2CCN(c3ccc(Cl)c(Cl)c3)CC2)C(=O)N1 (centres undefined)	-12	32*	-16	-21	-6
C[C@]12C=CC(=O)N[C@@H]1CC[C@@H]1[C@@H]2CC[C@]2(C)[C@@H](C(=O)Nc3cc(C(F)(F)F)ccc3C(F)(F)F)CC[C@@H]12	·	·	·	·	-17
Cc1cccc(Nc2nc(-c3ccccn3)cs2)n1	-79*	3	2	-20	-41
CC(C)CN1Cc2ccccc2Oc2cc(Br)ccc2S1(=O)=O	-62*	·	·	·	5
SMILES	D3 antag	D1 ag	D1 potentiator	D1 antag	DRD3 agonist
COc1ccc2c(c1)c1c(c(=O)n(-c3ccc(C)cc3)c(=O)n1CC(=O)N1CCCC1)n2C	·	-2	-1	7	-13
Cc1ccc(S(=O)(=O)N(C)Cc2ccc(C(=O)N/N=C/c3ccc(OC(F)F)cc3OC(F)F)cc2)cc1	6	4	-4	-13	0
O=C(CCNC(=O)c1ccc(Cl)cc1)NCC(c1ccco1)N1CCCCC1 (centres undefined)	0	1	-8	13	-1
O=C(CN1CCN(S(=O)(=O)N2CCOCC2)CC1)Nc1ccc(Cl)c(Cl)c1	10	14	-8	-49*	-21
CCOC(=O)C1(CC2CC2)CCN(Cc2cc(Cl)c(O)c(OC)c2)CC1	-3	2	-7	2	-12
O=C(Nc1cc2c(cc1C(=O)c1ccccc1Br)OCCO2)c1ccccc1	·	6	2	16	4
O=C(Nc1cccc(-n2cccn2)c1)C1CCCN(Cc2ccccc2F)C1 (centres undefined)	-2	6	-8	-36*	-5
O=C(c1c[nH]c2ccccc12)C(Cl)c1ccccc1 (centres undefined)	-1	18	-1	-39*	1
O=C(CSc1nc(=O)[nH]c2c1CCCC2)Nc1ccc(Cl)c(Cl)c1	·	-1	4	·	-2
CC(C)c1ccc2oc(-c3ccc(Cl)c(NC(=O)c4cccs4)c3)nc2c1	·	-1	-3	12	7
CC(=O)Oc1ccc(C(=O)Nc2ccccc2C(=O)N2CCCC2)cc1	-8	1	4	6	7
Cc1c(C(=O)NCc2ccccc2F)oc2ccccc12	-18	1	-8	-20	-7
COc1ccnc(CSC(N)=Nc2cccc(C(F)(F)F)c2)c1	-51*	5	-6	-27	-23
O=c1c2ccc([N+](=O)[O-])cc2ncn1CCOc1cccc(Br)c1	65	2	-12	-21	32*
Cc1c(CNC2CCCCC2)c(C(=O)O)c(C)n1Cc1ccccc1F	·	-1	0	-3	-16
COC(=O)c1ccc(C2C(C(C)=O)=C(C)Nc3ncnn32)cc1 (centres undefined)	-74*	1	2	2	-3
COc1ccccc1C1CCN(Cc2cccc3ccccc23)CC1	-10	3	-10	3	-47
Cc1ccc(C(=O)NC(Cc2ccccc2C(F)(F)F)C(=O)O)cc1 (centres undefined)	?	·	·	·	40*
COc1ccc(OC)c(/C=C/c2ccc3cccc(O)c3n2)c1	·	1	10	4	·
O=[N+]([O-])c1ccc(N2CCN(C(=S)Nc3cccc(F)c3)CC2)cc1	3	12	-4	-38*	0
CCn1c(-c2ccc(C)cc2)n[nH]c1=S	?	0	-10	-17	-1
Cc1cccc(CSc2ncc(Cl)c(C(=O)Nc3sc4c(c3C#N)CCCC4)n2)c1	·	1	3	5	-16
Cc1ccc(NC(=O)Nc2nc3ccc(S(C)(=O)=O)cc3s2)cc1	4	7	-6	2	2
O=C1C2=C(C(=O)c3ccccc31)C1O[C@](CCCCN3C(=O)c4ccccc4C3=O)(Cc3c1ccc1ccccc31)O2	·	4	-2	-7	·
Cc1ccc(C(=O)Nc2cccc(C(=O)NCc3ccccc3)c2)cc1	-4	2	-12	-10	2
N#CC1=C2SCN(C3CCCCC3)CN2C(=O)CC1c1ccc(Cl)cc1 (centres undefined)	·	0	-1	-60*	5
